Assay outcomes from PubChem.
Most compounds without a hit are left out; they make up all but 12% or so of the library.
Pf growth 96h: P. falciparum growth inhibition at 96 hour, primary screen for plastid delayed-death inhibitors | P. falciparum luciferase reporter growth, 96 h | Potency, µM (highest dose often 28.7 µM), usual class: inhibitors | 6.9% of 320,000 active | AID 504834
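Luminescence readout: decreased luciferase signal marks inhibited growth of reporter-expressing P. falciparum in infected red cells (2% hematocrit, 0.05% parasitemia final), exposed to compound two generations (96 h, 37 C, 5% CO2).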
Sm TGR block: S. mansoni TGR enzyme inhibition; Q962Y6; purified TGR, DTNB reduction, TNB absorbance 405 nm; Potency, µM (highest dose often 114 µM), actives largely listed as inhibitors; 3% of 360,000 active; AID 485364; further: nearly all actives have a fitted effect of over 60% in size
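TGR 20 nM + NADPH 100 uM (dispensed conc.), cpd preinc 15 min RT; start with NADPH (500 uM addition) then DTNB (15 mM addition). Kinetic TNB absorbance, 405 nm filter. Four-parameter Hill fit across titration.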
AmpC inh no detg: blocks E. coli AmpC beta-lactamase in detergent-free assay. AmpC nitrocefin hydrolysis, absorbance 480 nm, 0.0001% Triton. Potency, µM (doses to about 57.1 µM), actives largely listed as inhibitors. 0.52% of 330,000 active; further: nearly all actives have a fitted effect of over 20% in size
Target sequence (P00811 whole entry, looked up): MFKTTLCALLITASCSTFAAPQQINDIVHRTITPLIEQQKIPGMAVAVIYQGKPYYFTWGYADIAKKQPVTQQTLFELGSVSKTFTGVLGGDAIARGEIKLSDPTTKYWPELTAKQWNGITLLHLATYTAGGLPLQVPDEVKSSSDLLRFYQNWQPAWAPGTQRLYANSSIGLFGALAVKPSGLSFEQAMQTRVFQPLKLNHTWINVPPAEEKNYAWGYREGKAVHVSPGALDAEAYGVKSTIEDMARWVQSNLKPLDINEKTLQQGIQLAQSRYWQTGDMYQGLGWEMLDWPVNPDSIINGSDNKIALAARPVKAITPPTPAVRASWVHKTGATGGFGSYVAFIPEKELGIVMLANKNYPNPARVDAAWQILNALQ
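AmpC (5.3 nM in the dispensed reagent) in 20 mM phosphate pH 7.0 with 0.01% (detergent screen) or 0.0001% Triton X-100 was preincubated with compounds for 15 min at room temperature. Nitrocefin was then added from an 800 uM solution, and hydrolysis was followed at 480 nm.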
Pf growth 48h: P. falciparum growth inhibition at 48 hours (one generation) | P. falciparum luciferase growth in erythrocytes, 48 h | Potency, µM (doses to about 28.7 µM), actives largely listed as inhibitors | 5.9% of 310,000 active
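Luciferase-expressing parasites in RBCs, 2% Hct / 0.1% parasitemia final; RPMI 1640 + 0.5% Albumax; 37 C, 5% CO2, one generation; luminescence read-out, lower signal = inhibition.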
SARS PLpro yeast: blocks SARS-CoV papain-like protease in a yeast assay. S. cerevisiae expressing SARS-CoV PLpro, growth rescue. Potency, µM (doses to about 32.9 µM), most hits filed as activators. 0.19% of 330,000 active; calls by dose curve; further: nearly all actives have a fitted effect of over 55% in size
AmpC detergent: inhibitors of E. coli AmpC beta-lactamase with detergent | P00811 | AmpC hydrolysis of nitrocefin, absorbance 480 nm, 0.01% Triton | Potency, µM (doses to about 114 µM), actives largely listed as inhibitors | 0.041% of 370,000 active | AID 485294; further: nearly all actives have a fitted effect of over 25% in size
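20 mM phosphate pH 7.0 + 0.01% (detergent screen) or 0.0001% Triton X-100; 5.3 nM AmpC reagent; cpd preinc 15 min RT; nitrocefin (800 uM stock) to start; A480 q20 s × 4 min; Activity was normalised to no-enzyme and no-compound control wells.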
Of the large screens only hits and unclear results are named; the others gave an inactive call. Unless noted, the call rests on the fitted dose curve; in most records, active means well fitted curve in the direction sought with a large enough effect; inconclusive means small, poorly fitted or top-dose-only effect, or another doubt; inactive means no such curve, though single readings can be large; an effect the other way counts as inactive or inconclusive.

Cc1ccc(CN2CCCn3nc(C(=O)NCCc4cccc(C)c4)cc3C2=O)cc1	none (no result: Pf growth 96h, AmpC inh no detg, Pf growth 48h, SARS PLpro yeast)
COc1cc(Nc2cccc[n+]2C)cc(OC)c1OC	none
COc1ccccc1CCC(=O)Nc1ncc(C)s1	none
O=C(Nc1cc(-c2ccccc2)cs1)c1ccco1	Pf growth 96h 2.33µM, Pf growth 48h inconclusive
COCCn1c(-c2ccc(SC)cc2)nc2c1c(=O)[nH]c(=O)n2CC(C)C	none
COc1nnc(-c2ccc(N3CCOCC3)c(NC(=O)c3ccco3)c2)c2ccccc12	Sm TGR block inconclusive, Pf growth 48h 7.38µM
O=C(Nc1ccc2nc(-c3ccc(Br)o3)[nH]c2c1)c1ccco1	Pf growth 48h inconclusive (no result: Pf growth 96h)
CCc1ccc(NC(=O)C(C)Sc2nc(-c3ccco3)c(C#N)c(=O)[nH]2)cc1 (centres undefined)	Sm TGR block 40µM
O=C(Cc1ccccc1Cl)Nc1cc(S(=O)(=O)N2CCOCC2)ccc1N1CCOCC1	Pf growth 96h 10µM, Pf growth 48h inconclusive
C#C[C@@]1(O)CC[C@@H]2[C@H]3CCC4=C/C(=N\O)CC[C@H]4[C@@H]3CC[C@]21CC	Pf growth 96h inconclusive (no result: Sm TGR block, AmpC inh no detg, SARS PLpro yeast, AmpC detergent)
COc1ccc2c(c1)CC(NC(=O)Nc1ccc(Br)c(C)c1)CO2 (centres undefined)	none (no result: Pf growth 96h, AmpC inh no detg, Pf growth 48h, SARS PLpro yeast)
CCn1c(=O)c2cc(C(=O)N(C)c3cc(C)ccc3OC)sc2c2ccccc21	Pf growth 96h inconclusive, Pf growth 48h 13µM
O=C(Cc1c(F)cccc1Cl)Nc1cc(S(=O)(=O)N2CCCCC2)ccc1N1CCOCC1	Pf growth 96h inconclusive, Pf growth 48h 12µM
Cc1ccc(NC(=O)CSC(C)c2nc3ccccc3c(=O)[nH]2)cc1 (centres undefined)	Pf growth 96h 15µM
O=C(Cc1c(F)cccc1Cl)Nc1ccccc1N1CCCCC1	Pf growth 96h 13µM
Cc1ccnc2nc(NC(=O)c3ccccc3Cl)nn12	none (no result: Pf growth 96h, AmpC inh no detg, Pf growth 48h, SARS PLpro yeast)
NNC(=O)CNC(c1ccccc1)c1cc(Br)ccc1NC(=O)c1ccc(Br)cc1 (centres undefined)	Pf growth 48h 8.28µM
Cc1ccc(OCCn2cc(/C=C(\C#N)C(=O)NCC3CCCO3)c3ccccc32)cc1C (centres undefined)	Pf growth 96h inconclusive, Pf growth 48h inconclusive
COc1ccccc1C(=O)NCC(=O)N/N=C/c1cc(Br)ccc1OCc1ccccc1	AmpC inh no detg 25µM
COc1ccc(-c2csc(NC(=O)c3ccco3)n2)cc1	none
CCN(C(=O)COC(=O)c1cc(-c2cccs2)nc2ccccc12)C1CCS(=O)(=O)C1 (centres undefined)	AmpC detergent inconclusive
CN1CCN(C(=O)C23CC4CC(C)(CC(C)(C4)C2)C3)CC1	Pf growth 96h inconclusive, AmpC detergent inconclusive
COc1ccc(S(=O)(=O)Nc2ccccc2C(=O)Nc2nc(-c3ccc(F)cc3)cs2)cc1OC	Pf growth 96h inconclusive, Pf growth 48h 3.3µM, AmpC detergent inconclusive
Cc1ccc(NS(=O)(=O)c2ccc3c(c2)oc(=O)n3C)cc1	Pf growth 96h 2.62µM
CCN(C(=O)COC(=O)c1cc(-c2ccc(C)o2)nc2ccccc12)C1CCS(=O)(=O)C1 (centres undefined)	Sm TGR block 25µM
CNC(=S)NC1CC2CCCC(C1)N2Cc1ccco1 (centres undefined)	none
O=C1c2ccccc2-c2onc3c(Oc4ccccc4)cc(O)c1c23	Sm TGR block 45µM (no result: Pf growth 96h)
O=C(CCc1ccc(S(=O)(=O)N2CCOCC2)cc1)Nc1cc(Cl)ccc1N1CCOCC1	Pf growth 48h 6.6µM, AmpC detergent inconclusive
O=C(/C=C/c1ccccc1)N1CCN(C(=O)c2ccco2)CC1	none (no result: Pf growth 96h)
CC(C)(C)c1cc(OC(=O)C2CCCC2)ccc1O	Pf growth 96h 5.2µM
COc1ccc(N2CCN(C(=O)CCn3cnc4onc(-c5ccc(F)cc5)c4c3=O)CC2)cc1	none (no result: Pf growth 96h, AmpC inh no detg, Pf growth 48h, SARS PLpro yeast)
O=[N+]([O-])c1cc(C(F)(F)F)cc([N+](=O)[O-])c1Sc1n[nH]c(C(F)(F)F)n1	Pf growth 96h inconclusive, Pf growth 48h 5.2µM
CC(C)(C)C(=O)Nc1ccc(-c2cn3ccsc3n2)cc1	none
CCCCCCNC(=O)N[C@H](C(=O)NCCC[C@H]1CN2C(=NC[C@H]2C)N1CCC(c1ccccc1)c1ccccc1)C(C)O (some centres undefined)	Pf growth 96h 2.9µM, Sm TGR block 0.5µM, Pf growth 48h 9.3µM
CCOC(=O)CNC(c1ccccc1)c1cc(Br)ccc1NC(=O)c1cccc(Cl)c1 (centres undefined)	none (no result: Pf growth 96h, AmpC inh no detg, Pf growth 48h, SARS PLpro yeast)
COc1cccc(CNC(=O)Cn2cc3c(n2)-c2c(oc(C(=O)N4CCCC4)c2C)CC3)c1OC	none (no result: Pf growth 96h, AmpC inh no detg, Pf growth 48h, SARS PLpro yeast)
CCOP(=O)(c1ccccc1)c1nc(-c2ccccc2C)oc1NCc1ccccc1 (centres undefined)	Pf growth 96h inconclusive, Pf growth 48h 11.7µM, AmpC detergent inconclusive
CC12CC3CC(C)(C1)CC(C(=O)N1CCCC1)(C3)C2	Pf growth 96h 12µM, Pf growth 48h inconclusive
CCCCc1nn2c(=O)cc(COC(=O)c3cccc(NC(=O)CCc4ccccc4)c3)nc2s1	none (no result: Pf growth 96h, AmpC inh no detg, Pf growth 48h, SARS PLpro yeast)
Cc1ccc(Cl)cc1N1CCN(S(=O)(=O)c2cn(C)c(C)n2)CC1	none (no result: Pf growth 96h, AmpC inh no detg, Pf growth 48h, SARS PLpro yeast)
O=C(CN1CCCCC1)NCC(=O)Nc1ccc(Br)cc1C(=O)c1ccccc1	AmpC detergent inconclusive
CC(=O)Nc1nnc(CSCc2ccccc2F)s1	none
COCCCNC(=S)NC1CC2CCCC(C1)N2Cc1ccco1 (centres undefined)	AmpC inh no detg 1.8µM
CCOc1ccc(-c2nonc2NC(=O)c2oc3ccc(F)cc3c2C)cc1	none (no result: Pf growth 96h, AmpC inh no detg, Pf growth 48h, SARS PLpro yeast)
COc1ccc(-c2csc(NC(=O)c3c(OC)cccc3OC)n2)cc1	Pf growth 96h inconclusive, Pf growth 48h 5.9µM
CON(C)c1nc(OCCNC(=O)OCc2ccc(Cl)cc2Cl)nc(N(C)C)n1	none
O=C(O)Cn1nnc(COc2ccccc2)n1	none
O=C(NP(=O)(N1CCOCC1)N1CCOCC1)C1=C(N2CCOCC2)/C(=C\c2ccccc2)CC1	Sm TGR block 3.2µM
O=C(Cn1c(=O)n(-c2ccccc2)c(=O)c2sc3ccccc3c21)NC1CCCC1	none (no result: Pf growth 96h, AmpC inh no detg, Pf growth 48h, SARS PLpro yeast)
